From PubChem BioAssay (Tox21)
Several values for one entry are separate records, joined by “and”; a condition that tells them apart may be missing. Equal values may be shown once. Values without a mark were called inactive. Records with an inconclusive call do not appear. Entries that show only a call come without a potency. Activity calls are given as the source filed them. Unless noted, calls come from the whole dose curve; as a rule, active = well fitted curve in the direction sought with a large enough effect in the repeat runs; inconclusive = weak or mixed curves; inactive = no such curve, though single readings can be large; an effect the other way counts as inactive or inconclusive.

Columns and labels:
[1] = target: Thyrotropin receptor (Homo sapiens) (UniProt P16473); assay: qHTS assay to identify small molecule agonists of the thyroid stimulating hormone receptor (TSHR) signaling pathway (AID 1224843; calls by dose curve; note: nearly all actives have a fitted effect of over 45% in size)
How it was run: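 Agonist activity read as cAMP rise via d2/cryptate HTRF competition, 1 h room-temperature detection, in HEK293 cells expressing TSHR. Fifteen-point titrations, each run in triplicate, with a 30 min room-temperature incubation beforehand.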

[2] = qHTS assay to identify small molecule agonists of the hypoxia (HIF-1) signaling pathway - cell viability counter screen (AID 1224844; calls by dose curve; note: nearly all actives have a fitted effect of over 50% in size)
How it was run: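 Same wells as the HIF-1 reporter screen; ME-180 cells carrying HRE-bla, 17 hr treatment at 37C; CellTiter-Glo luminescence read after 30 min at room temperature.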

[3] = qHTS assay to identify small molecule agonists of H2AX (AID 1224845; active = well fitted activation curve with a large enough effect in the signal ratio in the repeat runs, not every such curve was filed as active; the % refers to the signal ratio)
How it was run: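 Phospho-H2AX Ser139 measured by HTRF (ex 320 nm; em 665 and 620 nm) after 24 hr antibody incubation. Compounds, 15 concentrations, 0.76% DMSO, were applied to CHO-K1 cells for 3hr at 37C before lysis.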

[4] = qHTS assay to identify small molecule agonists of H2AX - cell viability counter screen (AID 1224847; calls by dose curve;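 note: wild-type CHO-K1 cells; top concentration of the series differs between compounds; nearly all actives have a fitted effect of over 30% in size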)
How it was run: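 For this counter screen, overnight-attached CHO-K1 cells received test compounds (15 concentrations, 0.76% DMSO final); 3 hr later at 37C, CellTiter-Glo reagent was added and luminescence recorded after 30 min at room temperature.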

[5] = qHTS assay to identify small molecule antagonists of the estrogen related receptor (ERR) signaling pathway from Tox21 library (AID 1224848); note: nearly all actives have a fitted effect of over 50% in size; note: potency is the fitted concentration of half-maximal effect
How it was run: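 Luciferase luminescence (ONE-Glo, 30 min room temperature) was the read-out. Cells of the NTP-supplied ERR line, 2,000 per well, were given 6 h at 37 C before compound addition in DMSO and 18 h exposure at 37 C.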

[6] = qHTS assay to identify small molecule agonists of the estrogen related receptor (ERR) signaling pathway from Tox21 library (AID 1224849; calls by dose curve; note: nearly all actives have a fitted effect of over 15% in size); details: ERR reporter cell line, ONE-Glo luciferase, 18 h
How it was run: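 Reporter cells (ERR, NTP source) treated with Tox21 10K compounds 18 h, 37 C. Readout: ONE-Glo luminescence, 30 min RT.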

[7] = qHTS RealTime-Glo MT Cell Viability Assay in HepG2 cells - 24 hour (AID 1224867); note: nearly all actives have a fitted effect of over 50% in size
How it was run: (§1)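 HepG2 cells (600/well) were dispensed with RealTime-Glo reagents, incubated 5 h at 37 °C, then treated with compounds in DMSO for up to 40 h. Nonlytic NanoLuc luminescence reflecting viable cells was read at each stated time point.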

[8] = qHTS RealTime-Glo MT Cell Viability Assay in HEK293 cells - 32 hour (AID 1224868); note: top concentration of the series differs between compounds; nearly all actives have a fitted effect of over 50% in size
How it was run: (§2)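 HEK293 cells seeded with NanoLuc/prosubstrate reagent, rested 5 h at 37 C, then dosed and kept at 37 C up to 40 h. Nonlytic real-time luminescence from viable cells read at 0, 8, 16, 24, 32 and 40 h.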

[9] = A CellTox Green Cytotoxicity Assay to monitor cytotoxicity in HEK293 cells - 0 hour (AID 1224869); note: nearly all actives have a fitted effect of over 50% in size
How it was run: (§3)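 Homogeneous no-lysis format: HEK293 cell suspension mixed with CellTox Green reagent, seeded, incubated 5 h at 37 C/5% CO2, then dosed by pintool with compound in DMSO.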

[10] = qHTS RealTime-Glo MT Cell Viability Assay in HepG2 cells - 40 hour (AID 1224870); note: nearly all actives have a fitted effect of over 50% in size
How it was run: (§4)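 Real-time viability: cells seeded at 600 per well together with NanoLuc and cell-permeant prosubstrate, compounds added after 5 h incubation. Luminescence tracked at 0, 8, 16, 24, 32 and 40 h of exposure.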

[11] = A CellTox Green Cytotoxicity Assay to monitor cytotoxicity in HEK293 cells - 40 hour (AID 1224871); note: nearly all actives have a fitted effect of over 45% in size
How it was run: as §3

[12] = qHTS RealTime-Glo MT Cell Viability Assay in HEK293 cells - 16 hour (AID 1224872)
How it was run: as §2

[13] = qHTS RealTime-Glo MT Cell Viability Assay in HepG2 cells - 8 hour (AID 1224873); note: nearly all actives have a fitted effect of over 55% in size
How it was run: as §4

[14] = qHTS RealTime-Glo MT Cell Viability Assay in HEK293 cells - 40 hour (AID 1224874); details: RealTime-Glo luminescence; max response: hits give low values; note: nearly all actives have a fitted effect of over 50% in size
How it was run: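 Measured as luminescence from the same continuously cultured HEK293 wells at successive time points (0, 8, 16, 24, 32, 40 h) after compound addition. Reagent present from seeding; dosing at 5 h; incubation 37 C.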

[15] = A CellTox Green Cytotoxicity Assay to monitor cytotoxicity in HEK293 cells - 24 hour (AID 1224875); note: nearly all actives have a fitted effect of over 45% in size
How it was run: as §3

[16] = A CellTox Green Cytotoxicity Assay to monitor cytotoxicity in HepG2 cells - 16 hour (AID 1224876); note: nearly all actives have a fitted effect of over 45% in size
How it was run: (§5)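 Fluorescent DNA-binding dye, 600 HepG2 cells/well, 5 h preincubation then compound in DMSO; same plates read at 0–40 h, 37 C.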

[17] = qHTS RealTime-Glo MT Cell Viability Assay in HepG2 cells - 32 hour (AID 1224877); note: nearly all actives have a fitted effect of over 55% in size
How it was run: as §1

[18] = A CellTox Green Cytotoxicity Assay to monitor cytotoxicity in HepG2 cells - 40 hour (AID 1224879); note: nearly all actives have a fitted effect of over 40% in size
How it was run: as §5

[19] = qHTS assay to identify small molecule agonists of the hypoxia (HIF-1) signaling pathway (AID 1224846; active = well fitted activation curve with a large enough effect in the signal ratio in the repeat runs, not every such curve was filed as active; the % refers to the signal ratio)
How it was run: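 In ME-180 cells bearing an HRE-bla construct, 17 h treatment with DMSO-dissolved compounds at 37C was followed by CCF4-AM loading to quantify reporter induction.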

[20] = A CellTox Green Cytotoxicity Assay to monitor cytotoxicity in HepG2 cells - 24 hour (AID 1224878); note: nearly all actives have a fitted effect of over 45% in size
How it was run: as §5

[21] = at 92.4 µM (top of the series) unless noted

Chain of Thyrotropin receptor (Homo sapiens) (P16473 whole entry, looked up): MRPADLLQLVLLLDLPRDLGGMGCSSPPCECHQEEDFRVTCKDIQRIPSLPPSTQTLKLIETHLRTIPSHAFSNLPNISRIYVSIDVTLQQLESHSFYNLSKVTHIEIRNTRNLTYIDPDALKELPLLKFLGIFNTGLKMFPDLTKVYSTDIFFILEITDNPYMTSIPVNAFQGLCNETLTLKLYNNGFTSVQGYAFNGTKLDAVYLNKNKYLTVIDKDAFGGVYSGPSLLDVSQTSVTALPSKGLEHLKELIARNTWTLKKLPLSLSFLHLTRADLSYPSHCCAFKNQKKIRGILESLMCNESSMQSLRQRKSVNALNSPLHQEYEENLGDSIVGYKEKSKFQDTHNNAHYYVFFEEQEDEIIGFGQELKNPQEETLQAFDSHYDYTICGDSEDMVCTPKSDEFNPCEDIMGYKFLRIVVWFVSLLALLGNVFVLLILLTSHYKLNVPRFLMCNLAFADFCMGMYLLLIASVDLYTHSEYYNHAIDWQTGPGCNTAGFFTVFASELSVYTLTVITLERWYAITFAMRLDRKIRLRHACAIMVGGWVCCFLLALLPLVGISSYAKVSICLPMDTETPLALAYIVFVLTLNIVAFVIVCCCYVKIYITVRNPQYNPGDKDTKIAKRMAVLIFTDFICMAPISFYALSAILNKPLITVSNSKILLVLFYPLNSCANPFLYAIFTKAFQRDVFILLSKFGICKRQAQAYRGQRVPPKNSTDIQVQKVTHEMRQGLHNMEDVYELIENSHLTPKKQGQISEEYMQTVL

Structure (SMILES): COCCc1ccc(OCC(O)CNC(C)C)cc1 (stereo unspecified)
- Potency [1]: inactive
- Potency [2]: inactive
- outcome [3]: inactive
- Potency [4]: inactive
- Potency [5]: inactive
- activity change, positive = activation ([6]; at 42.5 µM (top of the series)): 5.48%
- activity change, positive = activation ([6]; at 92.4 µM (top of the series)): -13%
- Potency [7]: inactive
- Potency [8]: inactive
- Potency [9]: inactive
- Potency [10]: inactive
- Potency [11]: inactive
- Potency [12]: inactive
- Potency [13]: inactive
- max response [14]: 1.31% and -8.11%
- Potency [15]: inactive
- Potency [16]: inactive
- Potency [17]: inactive
- Potency [18]: inactive

Structure (SMILES): O=C1NC(=O)[C@@]2(CCOc3ccc(F)cc32)N1
- Potency [1]: inactive
- Potency [2]: inactive
- outcome [3]: inactive
- outcome [19]: inactive
- Potency [4]: inactive
- Potency [7]: inactive
- Potency [8]: inactive
- Potency [9]: inactive
- Potency [10]: inactive
- Potency [11]: inactive
- Potency [12]: inactive
- Potency [13]: inactive
- max response [14]: 10%
- Potency [15]: inactive
- Potency [16]: inactive
- Potency [17]: inactive
- Potency [20]: inactive
- Potency [18]: inactive

Structure (SMILES): CC(=O)OCC(CCn1cnc2cnc(N)nc21)COC(C)=O
- Potency [1]: inactive
- Potency [2]: inactive
- outcome [3]: inactive
- outcome [19]: inactive
- Potency [4]: inactive
- Potency [7]: inactive
- Potency [8]: inactive
- Potency [9]: inactive
- Potency [10]: inactive
- Potency [11]: inactive
- Potency [12]: inactive
- Potency [13]: inactive
- Potency [15]: inactive
- Potency [17]: inactive
- Potency [20]: inactive
- Potency [18]: inactive

Structure (SMILES): C[C@H](NC(CCc1ccccc1)C(=O)O)C(=O)N1CCC[C@H]1C(=O)O (stereo partly specified)
- Potency [1]: inactive
- Potency [2]: inactive
- outcome [3]: inactive
- outcome [19]: inactive
- Potency [4]: inactive
- Potency [5]: 5.96 µM (active)
- Potency [7]: inactive
- Potency [9]: inactive
- Potency [10]: inactive
- Potency [11]: inactive
- Potency [12]: inactive
- Potency [13]: inactive
- max response [14]: -70.9%
- Potency [15]: inactive
- Potency [20]: inactive
- Potency [18]: inactive

Structure (SMILES): N#Cc1ccc(C2CCCc3cncn32)cc1 (stereo unspecified)
- Potency [1]: inactive
- Potency [2]: inactive
- outcome [3]: inactive
- outcome [19]: inactive
- Potency [4]: inactive
- activity change, positive = activation [6, 21]: -20.4% [at 42.5 µM]
- Potency [7]: inactive
- Potency [8]: inactive
- Potency [9]: inactive
- Potency [10]: inactive
- Potency [11]: inactive
- Potency [12]: inactive
- Potency [13]: inactive
- max response [14]: 8.46%
- Potency [15]: inactive
- Potency [17]: inactive
- Potency [20]: inactive
- Potency [18]: inactive

Structure (SMILES): CCc1nccnc1CC
- Potency [1]: inactive
- activity change, negative = cytotoxicity [2]: 5.25% [at 15.8 µM]
- outcome [3]: inactive
- activation [19]: 0.257% [at 15.8 µM]
- Potency [4]: inactive
- activity, negative = inhibition [5]: 3.93% [at 19 µM]
- activity change, negative = cytotoxicity [7]: -0.21% [at 15.8 µM]
- activity change, negative = cytotoxic [8]: 3.89% [at 15.8 µM]
- activity change, negative = cytotoxic [10]: -2.15% [at 15.8 µM]
- Potency [11]: inactive
- activity change, negative = cytotoxicity [12]: 5.29% [at 15.8 µM]
- viability change, negative = cytotoxic [13]: 1.16% [at 15.8 µM]
- max response [14]: 3.61%
- activity change [15]: -5.25% [at 15.8 µM, hits give high values]
- activity change, negative = cytotoxic [17]: -1.59% [at 15.8 µM]
- cytotoxicity increase [18]: 0.942% [at 15.8 µM]

Structure (SMILES): CCC(C)C1CCCCC1=O (stereo unspecified)
- Potency [1]: inactive
- Potency [2]: inactive
- outcome [3]: inactive
- outcome [19]: inactive
- Potency [4]: inactive
- Potency [5]: inactive
- Potency [7]: inactive
- Potency [8]: inactive
- Potency [10]: inactive
- Potency [11]: inactive
- Potency [12]: inactive
- Potency [13]: inactive
- max response [14]: 7.3%
- Potency [16]: inactive
- Potency [17]: inactive
- Potency [20]: inactive
- Potency [18]: inactive

Structure (SMILES): OC[C@]1(O)OC[C@@H](O)[C@H](O)[C@@H]1O
- Potency [1]: inactive
- Potency [2]: inactive
- outcome [3]: inactive
- outcome [19]: inactive
- Potency [4]: inactive
- Potency [7]: inactive
- Potency [8]: inactive
- Potency [9]: inactive
- Potency [10]: inactive
- Potency [11]: inactive
- Potency [12]: inactive
- Potency [13]: inactive
- Potency [16]: inactive
- Potency [17]: inactive
- Potency [20]: inactive
- Potency [18]: inactive

Structure (SMILES): CCOC(=O)CC(C)=O
- Potency [1]: inactive
- Potency [2]: inactive
- outcome [3]: inactive
- outcome [19]: inactive
- Potency [4]: inactive
- Potency [7]: inactive
- Potency [8]: inactive
- Potency [9]: inactive
- Potency [10]: inactive
- Potency [11]: inactive
- Potency [12]: inactive
- Potency [13]: inactive
- Potency [15]: inactive
- Potency [16]: inactive
- Potency [17]: inactive
- Potency [20]: inactive
- Potency [18]: inactive

Structure (SMILES): CCCCOCCOCCOCCCC
- Potency [1]: inactive
- Potency [2]: inactive
- outcome [3]: inactive
- outcome [19]: inactive
- Potency [4]: inactive
- Potency [5]: inactive
- Potency [7]: inactive
- Potency [8]: inactive
- Potency [9]: inactive
- Potency [10]: inactive
- Potency [11]: inactive
- Potency [12]: inactive
- Potency [13]: inactive
- max response [14]: 3.79%
- Potency [16]: inactive
- Potency [20]: inactive
- Potency [18]: inactive

Structure (SMILES): O=C(O)CCCc1ccccc1
- Potency [1]: inactive
- Potency [2]: inactive
- outcome [3]: inactive
- Potency [4]: inactive
- Potency [5]: inactive
- activity change, positive = activation [6, 21]: 7.78% [at 42.5 µM]
- Potency [7]: inactive
- Potency [8]: inactive
- Potency [9]: inactive
- Potency [10]: inactive
- Potency [11]: inactive
- Potency [12]: inactive
- Potency [13]: inactive
- max response [14]: 0.564%
- Potency [15]: inactive
- Potency [17]: inactive
- Potency [18]: inactive

Structure (SMILES): CCC(=O)OC(C)c1ccccc1 (stereo unspecified)
- Potency [1]: inactive
- Potency [2]: inactive
- outcome [3]: inactive
- outcome [19]: inactive
- Potency [5]: inactive
- activity change, positive = activation [6, 21]: 0.422%
- Potency [7]: inactive
- Potency [9]: inactive
- Potency [10]: inactive
- Potency [11]: inactive
- Potency [12]: inactive
- Potency [13]: inactive
- Potency [16]: inactive
- Potency [17]: inactive
- Potency [20]: inactive
- Potency [18]: inactive

Structure (SMILES): NC(=O)c1ccc([N+](=O)[O-])cc1
- Potency [1]: inactive
- Potency [2]: inactive
- outcome [3]: inactive
- outcome [19]: inactive
- Potency [4]: inactive
- Potency [5]: inactive
- Potency [7]: inactive
- Potency [8]: inactive
- Potency [9]: inactive
- Potency [10]: inactive
- Potency [11]: inactive
- Potency [12]: inactive
- Potency [13]: inactive
- Potency [15]: inactive
- Potency [16]: inactive
- Potency [17]: inactive
- Potency [20]: inactive
- Potency [18]: inactive
